Source: PubChem (ICCB-Longwood Screening Facility, Harvard Medical School)
Only a selection was taken, and hits are over-represented in it overall.
Ba CapD inh = Bacillus anthracis CapD inhibitors, primary screen, biochemical, fluorescence intensity; CapD gamma-glutamyltranspeptidase (Bacillus anthracis Ames Ancestor); purified CapD enzyme, fluorescence intensity read-out; active compounds read low; z-score (concentration not given with the values); 140,000 tested, 0.23% active; AID 492967, 2010; in the data active = z-score mostly below about -2.9, no sharp cut-off; inactive = mostly above about -1.9
Numbers without * were called inactive.

SMILES | Ba CapD inh
O=C(Nc1ccccc1C(F)(F)F)C1CCC1 | -0.39
NC(=O)c1cc(-c2ccc3c(c2)OCO3)no1 | -0.57
CCCSc1[nH]c2ccccc2c1N=Nc1c(Cl)cc(Cl)cc1Cl | -1.9
CCOc1cc(Br)c(Br)c(/C=C2\SC(=S)N(CC(=O)O)C2=O)c1O | -3.8*
CC(C)(C)NC(=O)c1ccc2c(c1)C(=O)N(Cc1ccco1)C2=O | 0.37
O=C(NCc1nc(-c2ccccc2)no1)Nc1ccccc1 | 0.93
CCOC(=O)/C(C#N)=C/c1ccccc1 | -0.28
O=C(CCNC(=O)N1CCc2ccccc21)c1ccccc1 | 0.14
CS(=O)(=O)C1=NN2C(=N)/C(=C\c3ccco3)C(=O)N=C2S1 | 0.89
CN1CCN(C(c2ccncc2)c2ccc3cccnc3c2O)CC1 (stereo unspecified) | -2.4
CC(C)NC(=O)c1ccc(-c2ccccc2)s1 | 51
CC(C)c1ccc(OCC(=O)Nc2ccccc2C(F)(F)F)cc1 | 0.12
COc1ccc(N(C(C)=O)S(=O)(=O)c2cc(OC)ccc2OC)cc1 | -1.1
CC1=C(C(=O)N2CCOCC2)C(c2c(F)cccc2Cl)C2=C(CC(C)(C)CC2=O)N1 (stereo unspecified) | 47
O=C(c1ccc(Cl)cc1)c1ncc(C(F)(F)F)cc1N1CCCC1 | -0.41
CC(=O)Oc1ccc(C2Nc3ccc(C(=O)O)cc3C3C=CCC32)c(OC(C)=O)c1 (stereo unspecified) | -4.4*
CCOC(=O)CCc1c(CC(=O)OCC)c[nH]c1/C=N/O | -10*
Cc1c(S(=O)(=O)N2CCc3ccccc3C2CN2C(=O)c3ccccc3C2=O)sc2ccc(Cl)cc12 (stereo unspecified) | -0.98
Cc1ccc(N=Cc2c(O)[nH]c(=S)[nH]c2=O)cc1 | 0.93
CC(=O)Nc1ccc(C)cc1[N+](=O)[O-] | -0.61
Cc1ccc(-c2cc(C(N)=O)on2)cc1 | -5.7*
O=C(NCc1ccc(Cl)cc1)c1ccc(OCc2ccnc(Cl)c2)cc1 | -0.15
FC(F)(F)c1cccc(NCn2nc(-c3ccccc3)oc2=S)c1 | 2.1
CC(CC(=O)O)CC(=O)N1CC=C(c2ccccc2)CC1 (stereo unspecified) | 1.1
Cc1cc(=O)n(-c2nc3ccccc3[nH]2)[nH]1 | -0.09
SMILES | Ba CapD inh
CCOC(=O)CC(=O)CSc1nc2cc(C(=O)N3CCC(C(N)=O)CC3)ccc2c(=O)n1-c1ccc(F)cc1 | 0.29
CCOC(=O)c1cnc(N2CCc3ccccc3C2)nc1N | -3.9*
CN(C)/C=C/C=C1C(=O)CCCC1=O | -0.57
O=C(O)CCCCc1cccs1 | 1.4
NC(=O)COC(=O)c1ccc(Br)o1 | -0.34
Cc1ccnc(NC(=O)c2nn3c(C(F)(F)F)cc(-c4ccco4)nc3c2Br)c1 | 0.65
O=C(CBr)C12CC3CC(CC(C3)C1)C2 | -0.29
COC(=O)CSc1nnc(-c2ccncc2)n1Cc1ccccc1 | 0.11
CCCNC(=O)c1c(C)cc(=O)oc1C | -1.6
O=C(NN1S(=O)(=O)c2ccccc2S1(=O)=O)c1nc[nH]c1C(=O)Nc1ccccc1 | -0.78
OCCn1c(-c2ccccc2)nc2ccccc21 | 2.4
CN(C)/C=C/C(=O)c1cccs1 | -4.9*
CCOC(=O)c1[nH]c(=O)[nH]c1CN(Cc1ccco1)Cc1[nH]c(=O)[nH]c1C(=O)OCC | 0.43
COc1ccccc1-c1c(C)nn2c(N3CCc4ccccc43)cc(C)nc12 | 3.2
O=C(c1ccccc1)c1cc2ccc(O)cc2oc1=O | -6.3*
CCOC(=O)c1coc2c(F)c(F)c(F)cc2c1=O | -12*
CN(CCO)c1cc(N2CCCCCC2)c2nonc2c1[N+](=O)[O-] | -2.7
COc1ccc2ccccc2c1CN1CCN(C(=O)OCc2cccc(C)c2)CC1 | 0.94
Cc1ccc(C)n1-c1ccc(C(=O)O)c(C(=O)O)c1 | -8.4*
COc1ccc(-n2cnnn2)cc1 | -0.26
CCOC(=O)c1c(NC(=O)c2ccc(OC)c(OC)c2)sc(C(=O)Nc2ccccc2F)c1C | 0.075
CN(C)/C=C/C=C1\CCc2ccccc2C1=O | -0.79
O=C1Nc2ccc(Br)cc2C1=Nc1ccc(Cl)cc1 | 0.5
CCOC(=O)C1=C(N)n2c(s/c(=C\c3ccc(CC)cc3)c2=O)=C(C#N)C1c1ccc(CC)cc1 (stereo unspecified) | -0.14
COC(=O)c1nc(Cl)c(Cl)c(Cl)c1Cl | 2.5
SMILES | Ba CapD inh
CCCCOC(=O)Oc1cc2oc(=O)sc2cc1Br | -0.21
Nc1cc(CCCC(=O)O)sc1CCCC(=O)O | -10*
Cc1c(Cl)cccc1NC(=O)c1cccs1 | 0.48
Fc1cccc(Cl)c1CSCc1c(F)cccc1Cl | 0.22
CN(C)/C=C1\SC(=O)N(c2ccccc2)C1=O | -6.4*
O=C(C1CCN(c2ccc(C(F)(F)F)cn2)CC1)N(C1CC1)C1CCN(Cc2ccccc2)CC1 | 3.3
